Measurements reported in PubChem BioAssay (NCI).
Compounds without any hit were thinned out: in the full panel of roughly 79,000, 15% have a hit. Values without a mark were called inactive. The source made the active and inactive calls. Cut-off read from the data, not from the text of the source: active = growth inhibition above about 70%; inactive = the rest.

Experiments:
[1] = NCI Yeast Anticancer Drug Screen. Data for the wt1 strain (AID 149);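 note: 0% = growth of vehicle-treated wt1 cultures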; settings: S. cerevisiae wt1 strain (SPY 50644) growth inhibition, active compounds read high
Procedure, shortened: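 wt1 yeast, compound-treated; % growth inhibition vs vehicle control.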

[2] = NCI Yeast Anticancer Drug Screen. Data for the rad50EPP+ strain (AID 151);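 note: 0% = growth of vehicle-treated control cultures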; settings: S. cerevisiae rad50 mutant strain, active compounds read high
Procedure, shortened: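 Read-out is yeast growth inhibition relative to vehicle; cells used were the rad50EPP+ strain.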

[3] = NCI Yeast Anticancer Drug Screen. Data for the mgt1 strain (AID 153); settings: S. cerevisiae mgt1 mutant growth inhibition, active compounds read high
Procedure, shortened: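 Measured: inhibition of mgt1 yeast growth by compound, normalized to vehicle-treated cultures.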

[4] = NCI Yeast Anticancer Drug Screen. Data for the rad50 strain (AID 155);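 note: 0% = growth of vehicle-only cultures of the same strain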; settings: S. cerevisiae rad50 strain growth inhibition, active compounds read high
Procedure, shortened: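 Genetically altered yeast (DNA repair pathway); compound treatment; growth inhibition vs vehicle ctrl.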

[5] = NCI Yeast Anticancer Drug Screen. Data for the mec2-1 strain (AID 157); settings: S. cerevisiae mec2-1 strain, active compounds read high
Procedure, shortened: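 Using mec2-1 yeast: add compound, measure growth, express inhibition versus vehicle-treated cultures.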

[6] = NCI Yeast Anticancer Drug Screen. Data for the rad14 strain (AID 159);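 note: 0% = growth of vehicle-treated control cultures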; settings: S. cerevisiae rad14 strain growth inhibition, active compounds read high
Procedure, shortened: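 Test compounds were applied to a repair-deficient yeast strain. Its growth was then compared with that of cultures given vehicle alone, and inhibition was expressed relative to those controls.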

[7] = NCI Yeast Anticancer Drug Screen. Data for the CLN2oe strain (AID 163);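 note: 0% = growth of vehicle-only control cultures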; settings: S. cerevisiae CLN2oe strain, active compounds read high
Procedure, shortened: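 Whole-cell yeast growth assay. A strain engineered for altered cell-cycle control received compound, and inhibition relative to vehicle-treated cultures was recorded.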

[8] = NCI Yeast Anticancer Drug Screen. Data for the cln2 rad14 strain (AID 165);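 note: 0% = growth equal to vehicle treated cultures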; settings: S. cerevisiae cln2 rad14 strain, active compounds read high
Procedure, shortened: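 Yeast strain cln2 rad14, bearing defects in cell cycle control and DNA repair, serves as the test system; values reflect growth inhibition compared with vehicle.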

[9] = NCI Yeast Anticancer Drug Screen. Data for the bub3 strain (AID 167); settings: S. cerevisiae bub3 mutant strain, active compounds read high
Procedure, shortened: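 Yeast carrying a defined mutation is treated with each compound, and growth is compared with that of vehicle-exposed cells to give inhibition.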

[10] = NCI Yeast Anticancer Drug Screen. Data for the wt2 strain (AID 169);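 note: 0% = growth of vehicle-treated yeast cultures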; settings: S. cerevisiae wt2 strain growth inhibition, active compounds read high
Procedure, shortened: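 Treated yeast vs. vehicle-treated yeast: growth inhibition determined.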

[11] = NCI Yeast Anticancer Drug Screen. Data for the sgs1 strain (AID 173);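 note: 0% = growth of vehicle-only control cultures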; settings: S. cerevisiae sgs1 mutant, active compounds read high
Procedure, shortened: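 A genetically defined yeast mutant is incubated with the test compound, and its growth is compared to that of the same strain given vehicle.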

[12] = NCI Yeast Anticancer Drug Screen. Data for the mlh1 rad18 strain (AID 175); settings: S. cerevisiae mlh1 rad18 strain growth inhibition, active compounds read high
Procedure, shortened: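 Steps: expose repair-defective yeast to compound; measure growth; express inhibition against vehicle-treated controls.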

[13] = NCI Yeast Anticancer Drug Screen. Data for the rad18 strain (AID 177); settings: S. cerevisiae rad18 mutant growth inhibition, active compounds read high
Procedure, shortened: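 Measured value is growth inhibition of a yeast strain bearing a DNA repair alteration, referenced to vehicle-treated cells.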

[14] = NCI Yeast Anticancer Drug Screen. Data for the sgs1 mgt1 strain (AID 161);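 note: 0% = growth of cultures given vehicle only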; settings: S. cerevisiae sgs1 mgt1 strain, active compounds read high
Procedure, shortened: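 Yeast cells carrying a defined DNA-repair defect were exposed to test compounds. Growth inhibition was measured relative to vehicle-treated controls.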

[15] = NCI Yeast Anticancer Drug Screen. Data for the mlh1 strain (AID 171);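 note: 0% = growth of vehicle-treated control cultures of the same strain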; settings: S. cerevisiae mlh1 strain growth inhibition, active compounds read high
Procedure, shortened: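 A yeast strain with a defined genetic lesion serves as the test organism. Cultures receive compound or vehicle, and growth is measured.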

[16] = at 5.0 µM (retest, dose inferred, filed as 0.5)
[17] = at 50.0 µM (retest, dose inferred, filed as 5.0)

## O=C1OC(CCl)CN1/N=C/c1ccc([N+](=O)[O-])o1 (stereo not drawn)
[1]; at 1.2 µM
  growth inhibition: -2%
[1]; at 3.7 µM
  growth inhibition: 2%
[1]; at 11.0 µM
  growth inhibition: 14%
[1]; at 33.0 µM
  growth inhibition: 21%
[1]; at 100.0 µM
  growth inhibition: 54%
[2]; at 1.2 µM
  growth inhibition: -3%
[2]; at 3.7 µM
  growth inhibition: -17%
[2]; at 11.0 µM
  growth inhibition: 14%
[2]; at 33.0 µM
  growth inhibition: 47%
[2]; at 100.0 µM
  growth inhibition: 73% (active)
[3]; at 1.2 µM
  growth inhibition: -3%
[3]; at 3.7 µM
  growth inhibition: -8%
[3]; at 11.0 µM
  growth inhibition: -3%
[3]; at 33.0 µM
  growth inhibition: 1%
[3]; at 100.0 µM
  growth inhibition: 25%
[4]; at 1.2 µM
  growth inhibition: -10%
[4]; at 3.7 µM
  growth inhibition: -8%
[4]; [16]
  growth inhibition: 19%
[4]; at 11.0 µM
  growth inhibition: 3%
[4]; at 33.0 µM
  growth inhibition: 45%
[4]; [17]
  growth inhibition: 78% (active)
[4]; at 50.0 µM
  growth inhibition: 21.7%
[4]; at 100.0 µM
  growth inhibition: 80% (active)
[5]; at 1.2 µM
  growth inhibition: -4%
[5]; at 3.7 µM
  growth inhibition: -3%
[5]; [16]
  growth inhibition: 9%
[5]; at 11.0 µM
  growth inhibition: 0%
[5]; at 33.0 µM
  growth inhibition: 7%
[5]; [17]
  growth inhibition: 76% (active)
[5]; at 50.0 µM
  growth inhibition: 44.2%
[5]; at 100.0 µM
  growth inhibition: 19%
[6]; at 1.2 µM
  growth inhibition: -7%
[6]; at 3.7 µM
  growth inhibition: 0%
[6]; at 11.0 µM
  growth inhibition: 14%
[6]; at 33.0 µM
  growth inhibition: 38%
[6]; at 100.0 µM
  growth inhibition: 71% (active)
[7]; at 1.2 µM
  growth inhibition: -7%
[7]; at 3.7 µM
  growth inhibition: -8%
[7]; at 11.0 µM
  growth inhibition: -6%
[7]; at 33.0 µM
  growth inhibition: -7%
[7]; at 100.0 µM
  growth inhibition: -2%
[8]; [16]
  growth inhibition: 4%
[8]; [17]
  growth inhibition: 73% (active)
[8]; at 50.0 µM
  growth inhibition: 47.1%
[9]; at 1.2 µM
  growth inhibition: -8%
[9]; at 3.7 µM
  growth inhibition: -4%
[9]; [16]
  growth inhibition: 1%
[9]; at 11.0 µM
  growth inhibition: -5%
[9]; at 33.0 µM
  growth inhibition: 2%
[9]; [17]
  growth inhibition: 70% (active)
[9]; at 50.0 µM
  growth inhibition: 10%
[9]; at 100.0 µM
  growth inhibition: 16%
[10]; at 1.2 µM
  growth inhibition: 2%
[10]; at 3.7 µM
  growth inhibition: 2%
[10]; at 11.0 µM
  growth inhibition: 20%
[10]; at 33.0 µM
  growth inhibition: 54%
[10]; at 100.0 µM
  growth inhibition: 90% (active)
[11]; at 1.2 µM
  growth inhibition: -6%
[11]; at 3.7 µM
  growth inhibition: 9%
[11]; at 11.0 µM
  growth inhibition: 49%
[11]; at 33.0 µM
  growth inhibition: 83% (active)
[11]; at 100.0 µM
  growth inhibition: 95% (active)
[12]; [16]
  growth inhibition: 66%
[12]; [17]
  growth inhibition: 92% (active)
[12]; at 50.0 µM
  growth inhibition: 87.9% (active)
[13]; at 1.2 µM
  growth inhibition: 45%
[13]; at 3.7 µM
  growth inhibition: 72% (active)
[13]; at 11.0 µM
  growth inhibition: 91% (active)
[13]; at 33.0 µM
  growth inhibition: 95% (active)
[13]; at 100.0 µM
  growth inhibition: 96% (active)

## CN(C)CCOc1ccc2c(c1)C/C(=C/c1ncc([N+](=O)[O-])n1C)C2=O
[1]; at 1.2 µM
  growth inhibition: 28%
[1]; at 3.7 µM
  growth inhibition: 5%
[1]; at 11.0 µM
  growth inhibition: 20%
[1]; at 33.0 µM
  growth inhibition: 21%
[1]; at 100.0 µM
  growth inhibition: 39%
[2]; at 1.2 µM
  growth inhibition: 22%
[2]; at 3.7 µM
  growth inhibition: 6%
[2]; at 11.0 µM
  growth inhibition: 10%
[2]; at 33.0 µM
  growth inhibition: 35%
[2]; at 100.0 µM
  growth inhibition: 59%
[3]; at 1.2 µM
  growth inhibition: 31%
[3]; at 3.7 µM
  growth inhibition: 36%
[3]; at 11.0 µM
  growth inhibition: 29%
[3]; at 33.0 µM
  growth inhibition: 36%
[3]; at 100.0 µM
  growth inhibition: 62%
[4]; at 1.2 µM
  growth inhibition: 40%
[4]; at 3.7 µM
  growth inhibition: 47%
[4]; [16]
  growth inhibition: 33%
[4]; at 11.0 µM
  growth inhibition: 64%
[4]; at 33.0 µM
  growth inhibition: 83% (active)
[4]; [17]
  growth inhibition: 75% (active)
[4]; at 50.0 µM
  growth inhibition: 74.3% (active)
[4]; at 100.0 µM
  growth inhibition: 91% (active)
[5]; at 1.2 µM
  growth inhibition: 31%
[5]; at 3.7 µM
  growth inhibition: 30%
[5]; [16]
  growth inhibition: 30%
[5]; at 11.0 µM
  growth inhibition: 53%
[5]; at 33.0 µM
  growth inhibition: 88% (active)
[5]; [17]
  growth inhibition: 95% (active)
[5]; at 50.0 µM
  growth inhibition: 89.2% (active)
[5]; at 100.0 µM
  growth inhibition: 90% (active)
[6]; at 1.2 µM
  growth inhibition: 33%
[6]; at 3.7 µM
  growth inhibition: 51%
[6]; at 11.0 µM
  growth inhibition: 81% (active)
[6]; at 33.0 µM
  growth inhibition: 95% (active)
[6]; at 100.0 µM
  growth inhibition: 97% (active)
[14]; [16]
  growth inhibition: 47%
[14]; [17]
  growth inhibition: 82% (active)
[14]; at 50.0 µM
  growth inhibition: 83.1% (active)
[7]; at 1.2 µM
  growth inhibition: 26%
[7]; at 3.7 µM
  growth inhibition: 35%
[7]; at 11.0 µM
  growth inhibition: 31%
[7]; at 33.0 µM
  growth inhibition: 27%
[7]; at 100.0 µM
  growth inhibition: 64%
[8]; [16]
  growth inhibition: 13%
[8]; [17]
  growth inhibition: 74% (active)
[8]; at 50.0 µM
  growth inhibition: 77.9% (active)
[9]; at 1.2 µM
  growth inhibition: 3%
[9]; at 3.7 µM
  growth inhibition: 10%
[9]; [16]
  growth inhibition: 6%
[9]; at 11.0 µM
  growth inhibition: 10%
[9]; at 33.0 µM
  growth inhibition: 20%
[9]; [17]
  growth inhibition: 6%
[9]; at 50.0 µM
  growth inhibition: 72.9% (active)
[9]; at 100.0 µM
  growth inhibition: 59%
[10]; at 1.2 µM
  growth inhibition: -40%
[10]; at 3.7 µM
  growth inhibition: -23%
[10]; at 11.0 µM
  growth inhibition: -30%
[10]; at 33.0 µM
  growth inhibition: -22%
[10]; at 100.0 µM
  growth inhibition: 25%
[15]; at 1.2 µM
  growth inhibition: 31%
[15]; at 3.7 µM
  growth inhibition: 36%
[15]; at 11.0 µM
  growth inhibition: 29%
[15]; at 33.0 µM
  growth inhibition: 36%
[15]; at 100.0 µM
  growth inhibition: 62%
[11]; at 1.2 µM
  growth inhibition: 29%
[11]; at 3.7 µM
  growth inhibition: 52%
[11]; at 11.0 µM
  growth inhibition: 65%
[11]; at 33.0 µM
  growth inhibition: 70% (active)
[11]; at 100.0 µM
  growth inhibition: 81% (active)
[12]; [16]
  growth inhibition: 53%
[12]; [17]
  growth inhibition: 82% (active)
[12]; at 50.0 µM
  growth inhibition: 89.3% (active)
[13]; at 1.2 µM
  growth inhibition: 83% (active)
[13]; at 3.7 µM
  growth inhibition: 90% (active)
[13]; at 11.0 µM
  growth inhibition: 91% (active)
[13]; at 33.0 µM
  growth inhibition: 94% (active)
[13]; at 100.0 µM
  growth inhibition: 92% (active)
